Measurements reported in PubChem BioAssay (Tox21).
Inconclusive results are not listed. A call without a number means that no potency is given here. Some compounds were tested as several samples or in several runs, with calls that do not always agree. The source made the active and inactive calls. The call rests on the fitted dose curve.
Potency means the concentration at half of the fitted maximal effect.

Each compound was assayed against Acetylcholinesterase (Homo sapiens) (UniProt P22303) (assay: Acetylcholinesterase (AChE) small molecule antagonists: colormetric cell-based qHTS assay (AID 1347395; further: nearly all actives have a fitted effect of over 30% in size)). Conditions: SH-SY5Y cells AChE activity, colorimetric (Ellman); series mostly up to 115 µM.
Chain of Acetylcholinesterase (Homo sapiens) (P22303 whole entry, looked up): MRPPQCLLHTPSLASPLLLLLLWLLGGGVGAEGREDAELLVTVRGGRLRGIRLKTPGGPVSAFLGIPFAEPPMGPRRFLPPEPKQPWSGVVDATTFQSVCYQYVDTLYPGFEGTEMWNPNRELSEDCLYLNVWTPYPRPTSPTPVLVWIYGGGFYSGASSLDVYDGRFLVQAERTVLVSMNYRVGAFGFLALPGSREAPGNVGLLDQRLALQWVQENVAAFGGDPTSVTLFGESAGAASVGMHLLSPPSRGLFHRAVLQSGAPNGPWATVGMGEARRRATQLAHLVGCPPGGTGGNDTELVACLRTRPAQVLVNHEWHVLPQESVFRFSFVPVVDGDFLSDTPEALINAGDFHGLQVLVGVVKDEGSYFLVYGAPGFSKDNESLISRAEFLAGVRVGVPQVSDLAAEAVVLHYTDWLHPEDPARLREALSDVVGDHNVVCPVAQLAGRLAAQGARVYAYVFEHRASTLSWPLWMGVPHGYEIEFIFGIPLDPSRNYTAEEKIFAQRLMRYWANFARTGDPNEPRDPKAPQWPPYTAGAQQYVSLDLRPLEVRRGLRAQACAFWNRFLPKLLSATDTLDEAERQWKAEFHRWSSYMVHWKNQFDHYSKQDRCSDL
Procedure, shortened: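 Cells (SH-SY5Y, 2,000 per well) are seeded and left overnight at 37 C. Compound is added for 30 min, then DTNB and acetylthiocholine for a further 90 min at 37 C before absorbance-based thiocholine detection.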
`CC(C)CC(C)(C)C` was tested, and the Potency was “inactive”. With `CC(=O)CC(=O)N(C)C` the Potency was “inactive”. With `O=C(NS(=O)(=O)/C=C/c1ccccc1)c1ccc(F)cc1Cl` the Potency was “inactive”. For `CCCCCCC(CO)CCCC` (stereo not given), the Potency was “inactive”. `COC(=O)c1ccc(O)cc1` was tested, and the Potency was “inactive”. With `COc1ccc2c(c1)c(CC(=O)OCC(=O)O)c(C)n2C(=O)c1ccc(Cl)cc1` the Potency was “inactive”. With `Cc1cccc2c1cc1ccc3cccc4ccc2c1c34` the Potency was “inactive”. `O=Cc1ccccc1Cl` was tested, and the Potency was “inactive”. In the case of `CN(C)CCCCl`, the Potency is reported as “inactive”. With `CCCCN(CCO)CCCC` the Potency was “inactive”. With `COc1ccc(CN(CCN(C)C)c2ccccn2)cc1` the Potency was “inactive”. `CCCCCCCCCCCCCCCCBr` was tested, and the activity, negative = inhibition was 0.0868% [at 23.6 µM] (inactive). `Oc1ccccc1-c1nnco1` was tested, and the Potency was “inactive”. With `CCC(C)n1ncn(-c2ccc(N3CCN(c4ccc(OC[C@H]5CO[C@](Cn6cncn6)(c6ccc(Cl)cc6Cl)O5)cc4)CC3)cc2)c1=O` (stereo not given in full) the Potency was “inactive”. With `COc1ccc(-c2coc3cc(O)cc(O)c3c2=O)cc1` the Potency was “inactive”. In the case of `CC(=O)OCC(=O)[C@@]1(O)[C@H](C)C[C@H]2[C@@H]3CCC4=CC(=O)C=C[C@]4(C)[C@@]3(F)[C@@H](O)C[C@@]21C`, the Potency is reported as “inactive”. In the case of `O=C(O)CCc1ccccc1`, the Potency is reported as “inactive”. In the case of `CO[C@@]1(NC(=O)CSC[C@@H](N)C(=O)O)C(=O)N2C(C(=O)O)=C(CSc3nnnn3C)CS[C@@H]21`, the Potency is reported as “inactive”. `CCOc1cccc(-n2cc(C(=O)N3CCN(c4cc(C(=O)O)c5ccccc5c4)CC3)nc2-c2ccc(C)cc2)c1` was tested, and the Potency was “inactive”. With `FC(F)(Cl)C(F)(Cl)Cl` the Potency was “inactive”. `CC(=O)/C=C/c1ccco1` was tested, and the Potency was “inactive”. With `O=[N+]([O-])c1ccc2nc[nH]c2c1` the Potency was “inactive”. For `c1ccc(Nc2cccc3ccccc23)cc1`, the Potency was “inactive”. `C=C[Si](OC(=C)C)(OC(=C)C)OC(=C)C` was tested, and the Potency was “inactive”. `CC(=O)N1CCN(c2ccc(O)cc2)CC1` was tested, and the Potency was “inactive”. In the case of `CC(C)c1cc2c(cc1S(=O)(=O)O)[C@@]1(C)CCC[C@@](C)(C(=O)O)[C@@H]1CC2`, the Potency is reported as “inactive”. With `O=S(=O)(O)c1cc(Cl)c(Cl)cc1Cl` the Potency was “inactive”. In the case of `O=C1c2ccccc2C(=O)N1SC1CCCCC1`, the Potency is reported as 39.9 µM (active) and inactive. For `O=C(O)c1cc(C(=O)O)cc(S(=O)(=O)O)c1`, the Potency was “inactive”. `COc1ccc(OC)c(N=Nc2c(O)ccc3ccccc23)c1` was tested, and the Potency was “inactive”. With `CC(C)(c1ccccc1)c1ccccc1` the Potency was “inactive”. For `C[C@H]1[C@H]2CC[C@H]3[C@@H]4CC=C5C[C@@H](N(C)C)CC[C@]5(C)[C@H]4CC[C@]23CN1C`, the Potency was “inactive”. For `O=[N+]([O-])c1ccccc1CCO`, the Potency was “inactive”. With `CC(C)CCCCCCCOC(=O)c1ccc(C(=O)OCCCCCCCC(C)C)c(C(=O)OCCCCCCCC(C)C)c1` the Potency was “inactive”. In the case of `CC(C)(CO)[C@@H](O)C(=O)NCCC(=O)O`, the Potency is reported as “inactive”. With `CCCCC(=O)OCC(=O)[C@H]1[C@H](C)C[C@H]2[C@@H]3C[C@H](F)C4=CC(=O)C=C[C@]4(C)[C@@]3(F)[C@@H](O)C[C@@]21C` the Potency was “inactive”. `C=CCc1cc(OC)c(O)c(C(=O)NCCO)c1` was tested, and the Potency was “inactive”. In the case of `C=CCOc1cc(Cl)ccc1C(=O)NCCN(CC)CC`, the Potency is reported as “inactive”. In the case of `c1cc(-c2ccncc2)ccn1`, the Potency is reported as “inactive”. In the case of `C/C=C/CO`, the Potency is reported as “inactive”.

Each compound was assayed against Acetylcholinesterase (Homo sapiens) (UniProt P22303) (assay: Acetylcholinesterase (AChE) small molecule antagonists: enzyme-based qHTS assay (AID 1347397; further: nearly all actives have a fitted effect of over 55% in size)). Conditions: Potency: AChE enzyme activity inhibition; outcome: AChE enzyme activity inhibition; series mostly up to 115 µM.
Procedure, shortened: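 Tox21 library chemicals are tested in qHTS format against recombinant human AChE. The enzyme, dispensed at 50 mU/mL, sits with compound for 30 min at room temperature. A DTNB–acetylthiocholine cocktail follows, and colour is read after 10 min.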
`CC(C)CC(C)(C)C` was tested, and the Potency was “inactive”. With `CC(=O)CC(=O)N(C)C` the Potency was “inactive”. `O=C(NS(=O)(=O)/C=C/c1ccccc1)c1ccc(F)cc1Cl` was tested, and the Potency was “inactive”. In the case of `CCCCCCC(CO)CCCC` (stereo not given), the Potency is reported as “inactive”. `COC(=O)c1ccc(O)cc1` was tested, and the Potency was “inactive”. In the case of `COc1ccc2c(c1)c(CC(=O)OCC(=O)O)c(C)n2C(=O)c1ccc(Cl)cc1`, the Potency is reported as “inactive”. For `Cc1cccc2c1cc1ccc3cccc4ccc2c1c34`, the Potency was “inactive”. With `O=Cc1ccccc1Cl` the Potency was “inactive”. `CN(C)CCCCl` was tested, and the Potency was “inactive”. For `CCCCN(CCO)CCCC`, the Potency was “inactive”. `COc1ccc(CN(CCN(C)C)c2ccccn2)cc1` was tested, and the Potency was “inactive”. In the case of `CCCCCCCCCCCCCCCCBr`, the activity change, negative = inhibition is reported as 2.89% [at 23.6 µM] (inactive). With `Oc1ccccc1-c1nnco1` the Potency was “inactive”. For `CCC(C)n1ncn(-c2ccc(N3CCN(c4ccc(OC[C@H]5CO[C@](Cn6cncn6)(c6ccc(Cl)cc6Cl)O5)cc4)CC3)cc2)c1=O` (stereo not given in full), the Potency was “inactive”. For `COc1ccc(-c2coc3cc(O)cc(O)c3c2=O)cc1`, the Potency was “inactive”. With `CC(=O)OCC(=O)[C@@]1(O)[C@H](C)C[C@H]2[C@@H]3CCC4=CC(=O)C=C[C@]4(C)[C@@]3(F)[C@@H](O)C[C@@]21C` the Potency was “inactive”. For `O=C(O)CCc1ccccc1`, the Potency was “inactive”. For `CO[C@@]1(NC(=O)CSC[C@@H](N)C(=O)O)C(=O)N2C(C(=O)O)=C(CSc3nnnn3C)CS[C@@H]21`, the Potency was “inactive”. `CCOc1cccc(-n2cc(C(=O)N3CCN(c4cc(C(=O)O)c5ccccc5c4)CC3)nc2-c2ccc(C)cc2)c1` was tested, and the Potency was “inactive”. In the case of `FC(F)(Cl)C(F)(Cl)Cl`, the Potency is reported as “inactive”. For `CC(=O)/C=C/c1ccco1`, the Potency was “inactive”. In the case of `O=[N+]([O-])c1ccc2nc[nH]c2c1`, the Potency is reported as “inactive”. `c1ccc(Nc2cccc3ccccc23)cc1` was tested, and the Potency was “inactive”. With `C=C[Si](OC(=C)C)(OC(=C)C)OC(=C)C` the Potency was “inactive”. `CC(=O)N1CCN(c2ccc(O)cc2)CC1` was tested, and the Potency was “inactive”. In the case of `CC(C)c1cc2c(cc1S(=O)(=O)O)[C@@]1(C)CCC[C@@](C)(C(=O)O)[C@@H]1CC2`, the Potency is reported as “inactive”. With `O=S(=O)(O)c1cc(Cl)c(Cl)cc1Cl` the Potency was “inactive”. With `O=C1c2ccccc2C(=O)N1SC1CCCCC1` the Potency was 31.7 µM (active) and inactive. For `O=C(O)c1cc(C(=O)O)cc(S(=O)(=O)O)c1`, the Potency was “inactive”. For `COc1ccc(OC)c(N=Nc2c(O)ccc3ccccc23)c1`, the Potency was “inactive”. In the case of `CC(C)(c1ccccc1)c1ccccc1`, the Potency is reported as “inactive”. With `C[C@H]1[C@H]2CC[C@H]3[C@@H]4CC=C5C[C@@H](N(C)C)CC[C@]5(C)[C@H]4CC[C@]23CN1C` the Potency was “inactive”. With `O=[N+]([O-])c1ccccc1CCO` the Potency was “inactive”. For `CC(C)CCCCCCCOC(=O)c1ccc(C(=O)OCCCCCCCC(C)C)c(C(=O)OCCCCCCCC(C)C)c1`, the Potency was “inactive”. In the case of `CC(C)(CO)[C@@H](O)C(=O)NCCC(=O)O`, the Potency is reported as “inactive”. `CCCCC(=O)OCC(=O)[C@H]1[C@H](C)C[C@H]2[C@@H]3C[C@H](F)C4=CC(=O)C=C[C@]4(C)[C@@]3(F)[C@@H](O)C[C@@]21C` was tested, and the Potency was “inactive”. In the case of `C=CCc1cc(OC)c(O)c(C(=O)NCCO)c1`, the Potency is reported as “inactive”. `C=CCOc1cc(Cl)ccc1C(=O)NCCN(CC)CC` was tested, and the Potency was “inactive”. `c1cc(-c2ccncc2)ccn1` was tested, and the Potency was “inactive”. In the case of `C/C=C/CO`, the Potency is reported as “inactive”.
